Each compound was assayed on ANKK1. Details: Compound Concentration (nM):1000.
In the case of `CCS(=O)(=O)c1ccc(OC)c(Nc2ncc(-c3cccc(OC)c3)o2)c1` [GW580509X], the “Percent Control” value is reported as 95%.
With `COc1cccc(-n2ncc3c(N/N=C/c4ccncc4)ncnc32)c1` [GW784752X] the “Percent Control” value was 79%.
With `COc1ccc2c(-c3ccnc(Nc4cccc(OC(F)(F)F)c4)n3)cnn2n1` [GW810372X] the “Percent Control” value was 89%.
With `O=C1Nc2ccc(C(=O)c3ccco3)cc2C1=Cc1cc(Cl)c(O)c(Cl)c1` [GW406108X] the “Percent Control” value was 9.2%.
For `NS(=O)(=O)c1ccc(Nc2ncc(-c3ccccc3)o2)cc1` [GW572399X], the “Percent Control” value was 82%.
`COc1cc2ncn(-c3cc(O[C@H](C)c4ccccc4Cl)c(C(N)=O)s3)c2cc1OC` [GSK237701A] was tested, and the “Percent Control” value was 100%.
`Nc1ncnc2occ(-c3ccc(NC(=O)Nc4cc(C(F)(F)F)ccc4F)cc3)c12` [GW770249X] was tested, and the “Percent Control” value was 32%.
In the case of `NS(=O)(=O)c1ccc(N/N=C2\C(=O)Nc3ccc(C(=O)NCCc4c[nH]cn4)cc32)cc1` [GW300660X], the “Percent Control” value is reported as 59%.

Each compound was assayed on T1, ARK5. Details: Compound Concentration (nM):1000.
T1 construct: gene NUAK1
In the case of `Cl.O=C(Nc1ccc(Oc2ccc3[nH]c(NC(=O)c4ccco4)nc3c2)cc1)Nc1cc(C(F)(F)F)ccc1F` [GW683134A], the “Percent Control” value is reported as 100%.
In the case of `O=C(Nc1n[nH]c2nc(-c3ccc(O)cc3)c(Br)cc12)C1CC1` [SB-725317], the “Percent Control” value is reported as 100%.
In the case of `COc1cc2ncnc(Nc3ccc4c(cnn4Cc4ccccc4)c3)c2cc1OC.Cl` [GW282449A], the “Percent Control” value is reported as 100%.
In the case of `CN(C)CCNC(=O)Nc1ccc(N(C)c2ccnc(Nc3ccc(CS(C)(=O)=O)cc3)n2)cc1.Cl` [GW830900A], the “Percent Control” value is reported as 48%.
With `CC1=C(C(=O)Nc2ccc3[nH]ncc3c2)C(c2ccc(Cl)c(Cl)c2)CC(=O)N1` (stereo not drawn) [GSK299115A] the “Percent Control” value was 85%.
In the case of `COc1ccc(COc2ccc(Cc3cnc(N)nc3N)cc2OC)cc1` [GW632580X], the “Percent Control” value is reported as 100%.
For `CCS(=O)(=O)c1ccc(OC)c(Nc2ncc(-c3cccc(F)c3)o2)c1` [GW621970X], the “Percent Control” value was 100%.
With `COc1cc(/C=N/Nc2ncnc3[nH]ncc23)ccc1O` [GW578748X] the “Percent Control” value was 100%.
With `C/C(Nc1ccc(S(N)(=O)=O)cc1)=C1/C(=O)Nc2ccccc21` [GW335962X] the “Percent Control” value was 100%.
With `CN1CCN(C(=O)c2ccc(NC(=O)Nc3ccc(N(C)c4ccnc(Nc5ccc(CS(C)(=O)=O)cc5)n4)cc3)cc2)CC1.Cl` [GW830263A] the “Percent Control” value was 78%.
With `CC1=C(C(=O)Nc2ccc3[nH]ncc3c2)C(c2ccc3ccccc3c2)CC(=O)N1` (stereo not drawn) [GSK270822A] the “Percent Control” value was 81%.
For `COc1ccc2cc(-c3c(-c4ccncc4)nc(-c4ccc(S(C)(=O)=O)cc4C)n3C)ccc2c1` [SB-633825], the “Percent Control” value was 100%.
In the case of `COc1ccccc1-c1cc(/C=C2\C(=O)Nc3ncc(Br)cc32)cc(Br)c1O` [GW442130X], the “Percent Control” value is reported as 100%.
With `NS(=O)(=O)c1ccc(N/N=C2\C(=O)Nc3ccc(C(=O)NCc4ccncc4)cc32)cc1` [GW300657X] the “Percent Control” value was 86%.
In the case of `Cl.O=C(O[C@H]1CN[C@H](C#Cc2cc3ncnc(Nc4ccc5c(cnn5Cc5ccccc5)c4)c3s2)C1)N1CCOCC1` [GSK200398A], the “Percent Control” value is reported as 91%.
For `Cl.O=S1CCN(Cc2ccc(-c3ccc4ncnc(Nc5ccc(OCc6ccccc6)c(F)c5)c4c3)o2)CC1` [GW576924A], the “Percent Control” value was 100%.
With `Cl.c1ccc(Cc2nc3ccc(Nc4ncnc5ccccc45)cc3[nH]2)cc1` [GR269666A] the “Percent Control” value was 100%.
For `COc1cccc(-c2c[nH]c3c(N/N=C/c4ccncc4)ncnc23)c1` [GW814408X], the “Percent Control” value was 100%.
With `Cl.O=C(Nc1ccc(Oc2ccc3[nH]c(NC(=O)c4ccccc4)nc3c2)cc1)Nc1cc(C(F)(F)F)ccc1F` [GW709042A] the “Percent Control” value was 100%.
For `CCn1c(-c2nonc2N)nc2c(C#CC(C)(C)O)nc(OCCNC)cc21.Cl` [GSK949675], the “Percent Control” value was 100%.
With `CN(C)c1cc2c(Nc3ccc4c(cnn4Cc4ccccc4)c3)ncnc2cn1` [GW282974X] the “Percent Control” value was 100%.
For `C[C@@H](Oc1cc(-n2cnc3ccc(OC4CCN(C)CC4)cc32)sc1C(N)=O)c1ccccc1Cl` [GSK579289A], the “Percent Control” value was 19%.
For `CCc1ccc(Oc2nccc(-c3c(-c4ccc(F)cc4)ncn3C3CCNCC3)n2)cc1` [SB-242719], the “Percent Control” value was 100%.
For `NS(=O)(=O)c1ccc(N/N=C2\C(=O)Nc3ccc(-c4cnco4)cc32)cc1` [GW276655], the “Percent Control” value was 100%.
For `COc1cc(C)c(N(C)C(=O)CN(C)C)cc1Nc1nc(Nc2cccc(F)c2C(N)=O)c2cc[nH]c2n1` [GSK2219385], the “Percent Control” value was 86%.
`COc1ccc2[nH]c3c4[nH]c5ccc(OC)cc5c4c4c(c3c2c1)C(=O)NC4=O` [GW296115X] was tested, and the “Percent Control” value was 25%.
`COc1cc(C=NNc2ncnc3c2cnn3-c2ccccc2)ccc1O` [GW513184X] was tested, and the “Percent Control” value was 84%.
With `NS(=O)(=O)c1ccc(N/N=C2\C(=O)Nc3ccc(Cl)cc32)cc1` [GW280670X] the “Percent Control” value was 100%.
`COc1cc(N2CCN(C(C)C)CC2)ccc1Nc1nc(Nc2ccc(F)cc2C(=O)NC[C@@H](O)CO)c2cc[nH]c2n1` [GSK1392956A] was tested, and the “Percent Control” value was 67%.
`Cc1cc(O)cc(C)c1/C=C/c1cncc(C(N)=O)c1` [GW435821X] was tested, and the “Percent Control” value was 100%.
In the case of `COC(=O)Nc1nc2ccc(Oc3ccc(NC(=O)Nc4cc(C(F)(F)F)ccc4F)cc3)cc2s1.Cl` [GW693917A], the “Percent Control” value is reported as 100%.
`CC(C)COC(=O)c1ccc2c(c1)/C(=C/Nc1ccc(S(N)(=O)=O)cc1)C(=O)N2` [GW416981X] was tested, and the “Percent Control” value was 97%.
With `CCS(=O)(=O)c1ccc(OC)c(Nc2ncc(-c3cccc(OC)c3)o2)c1` [GW580509X] the “Percent Control” value was 100%.
`COc1cccc(-n2ncc3c(N/N=C/c4ccncc4)ncnc32)c1` [GW784752X] was tested, and the “Percent Control” value was 96%.
`COc1ccc2c(-c3ccnc(Nc4cccc(OC(F)(F)F)c4)n3)cnn2n1` [GW810372X] was tested, and the “Percent Control” value was 100%.
For `O=C1Nc2ccc(C(=O)c3ccco3)cc2C1=Cc1cc(Cl)c(O)c(Cl)c1` [GW406108X], the “Percent Control” value was 100%.
In the case of `NS(=O)(=O)c1ccc(Nc2ncc(-c3ccccc3)o2)cc1` [GW572399X], the “Percent Control” value is reported as 100%.
With `COc1cc2ncn(-c3cc(O[C@H](C)c4ccccc4Cl)c(C(N)=O)s3)c2cc1OC` [GSK237701A] the “Percent Control” value was 29%.
With `Nc1ncnc2occ(-c3ccc(NC(=O)Nc4cc(C(F)(F)F)ccc4F)cc3)c12` [GW770249X] the “Percent Control” value was 100%.
With `NS(=O)(=O)c1ccc(N/N=C2\C(=O)Nc3ccc(C(=O)NCCc4c[nH]cn4)cc32)cc1` [GW300660X] the “Percent Control” value was 80%.
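Also: KINOMEscan scanMAX binding as percent activity remaining versus control; lower means stronger binding.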
